ERG Ets-DNA blk: blocks human ERG Ets domain binding to DNA | AID 624246 | 370,000 tested, 0.028% active | Potency, µM (titrated, usually from 76.9 µM), for inactives: at the top dose FP activity, negative = inhibition, actives largely listed as inhibitors | P11308 | fluorescence polarization, His-ERG Ets domain / labelled DNA; active = well fitted inhibition curve with a large enough effect in the polarisation, with a control signal flat; inconclusive = small, poorly fitted or top-dose-only effect, or effect the other way, or a change in a side signal; inactive = no such curve, though single readings can be large or run the other way; the % refers to the polarisation;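 also: polarization taken with two DNA probes labelled with fluorescein and Texas red; % of control where 0% means no effect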
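His-tagged ERG Ets domain (1 uM in the protein solution; 300mM KCl, 50mM Tris-HCl, 1mM EDTA, 1mM DTT, pH 7.5) received compound, then a probe mix of 5 nM fluorescein-DNA and 100nM Texas-615-DNA. Fluorescence polarization was read for both dyes.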
EPAC2 ag: EPAC2 (human) agonism | EPAC2 activation, biochemical qHTS; response scale: 100% = 6.5 mM cAMP response | Potency, µM (highest dose often 154 µM), inactives show at the top dose activation, most hits filed as activators | 360,000 tested, 0.079% active | AID 720711; also: nearly all actives have a fitted effect of over 50% in size
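Fluorescence exchange assay: 100 nM EPAC2 with 250 nM RAP1B-BODIPY-GDP and 50 uM GDP; compounds tested as a concentration-titration series (qHTS). Loss of Rap1-bound BODIPY-GDP fluorescence read at 480/540 nm; data normalized to 6.5 mM cAMP.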
EPAC1 antag: antagonists of human EPAC1; EPAC1 GEF assay, Rap1b-BODIPY-GDP exchange fluorescence; O95398; 360,000 tested, 0.14% active; Potency, µM (highest dose often 115 µM), without a hit: at the highest dose activity change, negative = inhibition, hits mostly inhibitors;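 also: plate controls were vehicle for no effect and positive control for full effect; nearly all actives have a fitted effect of over 50% in size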
Target sequence (O95398 whole entry, looked up): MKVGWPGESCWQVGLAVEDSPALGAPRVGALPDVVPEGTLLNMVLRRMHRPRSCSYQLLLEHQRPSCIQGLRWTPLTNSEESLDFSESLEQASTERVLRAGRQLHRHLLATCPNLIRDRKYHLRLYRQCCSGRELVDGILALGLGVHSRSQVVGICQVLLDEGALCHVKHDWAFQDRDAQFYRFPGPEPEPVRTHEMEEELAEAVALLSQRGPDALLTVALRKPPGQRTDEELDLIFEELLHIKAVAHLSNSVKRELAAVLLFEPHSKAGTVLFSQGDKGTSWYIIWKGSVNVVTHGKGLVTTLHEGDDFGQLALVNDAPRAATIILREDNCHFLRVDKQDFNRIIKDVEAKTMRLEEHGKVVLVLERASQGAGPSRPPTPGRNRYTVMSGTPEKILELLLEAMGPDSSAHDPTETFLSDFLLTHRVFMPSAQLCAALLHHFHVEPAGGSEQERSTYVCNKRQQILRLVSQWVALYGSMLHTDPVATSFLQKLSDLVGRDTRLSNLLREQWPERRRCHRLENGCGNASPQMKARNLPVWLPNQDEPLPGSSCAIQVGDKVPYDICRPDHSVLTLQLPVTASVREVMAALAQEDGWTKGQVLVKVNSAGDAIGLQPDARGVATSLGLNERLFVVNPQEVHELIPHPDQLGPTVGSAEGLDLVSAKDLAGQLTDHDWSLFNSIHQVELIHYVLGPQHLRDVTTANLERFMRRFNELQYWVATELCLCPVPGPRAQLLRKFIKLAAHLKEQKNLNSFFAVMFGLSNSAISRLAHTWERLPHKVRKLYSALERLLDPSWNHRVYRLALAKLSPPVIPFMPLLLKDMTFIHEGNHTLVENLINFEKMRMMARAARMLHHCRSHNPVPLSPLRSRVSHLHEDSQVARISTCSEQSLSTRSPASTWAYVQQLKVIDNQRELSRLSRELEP
EPAC2 antag: antagonists of human EPAC2. Q8WZA2. EPAC2 GEF exchange of Rap1B-BODIPY-GDP, fluorescence. Potency, µM (doses to about 114 µM), inactives show at the top dose activity, negative = inhibition, most hits filed as inhibitors. 360,000 tested, 0.18% active; also: % is scaled to controls: 0 for no effect and ±100 for the full control effect; nearly all actives have a fitted effect of over 45% in size
TDP1 block: blocks human tyrosyl-DNA phosphodiesterase 1. Q9NUW8. recombinant TDP1, AlphaScreen DNA substrate cleavage. Potency, µM (top dose mostly 130 µM), for inactives: at the highest dose activity change, negative = inhibition, most hits filed as inhibitors. 350,000 tested, 0.28% active; also: % is scaled to controls: 0 for no effect and ±100 for the full control effect; nearly all actives have a fitted effect of over 40% in size
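Compounds were preincubated with Tdp1 (1 nM final) for 15 min at room temperature before substrate (15 nM final) started a 5 min reaction; beads (10 ug/ml final) were then added for 10 min before AlphaScreen detection.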
EPAC1 agonist: activates human EPAC1 exchange factor | Potency, µM (top dose mostly 154 µM), without a hit: at the top dose activation, hits mostly activators | 360,000 tested, 0.073% active | O95398 | EPAC1 agonist qHTS, biochemical assay; response scale: 100% = response to 6.5 mM cAMP; also: nearly all actives have a fitted effect of over 60% in size
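EPAC1 100 nM, Rap1B–BODIPY-GDP 250 nM, unlabeled GDP 50 uM; compound titration; 5 min RT; kinetic read ex480/em540 at 5-min intervals ×30 min; data normalized to 6.5 mM cAMP agonist control.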
* = called active by the depositor; ? = inconclusive; / = no result given; ! = not confirmed by another sample; [ ] = dose if it differs, or a comment. Shown are actives, neighbours in structure and some others; about 0.54% of the full set was active somewhere. Unless noted, calls follow the shape of the dose curve; as a rule, active = well fitted curve in the direction sought with a large enough effect; inconclusive = small, poorly fitted or top-dose-only effect, or another doubt; inactive = no such curve, though single readings can be large; an effect the other way counts as inactive or inconclusive. Potency is read from the fitted curve at half-maximal effect.

SMILES	ERG Ets-DNA blk	EPAC2 ag	EPAC1 antag	EPAC2 antag	TDP1 block	EPAC1 agonist
COc1ccc(N=Cc2c(O)n(-c3cccc(C)n3)c(=O)c3ccccc23)c(OC)c1	0.0%	100µM*	10.3%	118.5%	6.5%	9.3%
Cn1cccc1/C=C1/SC(=S)N(CC(=O)O)C1=O	7.1%	13.1%	?	7.2%	-8.1%	15.5%
O=C(N/N=C/c1ccccc1O)c1cccc(C(F)(F)F)c1	6.2%	-3.3%	7.94µM*	-8.8%	?	-9.7%
O=S(=O)(c1ccc2c(c1)OCO2)N1CCN(c2nc(-c3cccs3)nc3ccccc23)CC1	/	/	/	/	0.4%	/
OCCOCCN1CCN(C2=Nc3ccccc3Sc3ccccc32)CC1	-0.1%	3.1%	-9.5%	1.8%	3.1%	3.7%
CN1CC=C2C(C#N)=C(N)C(C#N)(C#N)[C@H](c3cccs3)[C@H]2C1	-15.5%	16.4%	-8.5%	-3.7%	0.0%	20.7%
Cc1ccc(C(=O)Nc2ccc(S(=O)(=O)O)c3cc(S(=O)(=O)O)cc(S(=O)(=O)O)c23)cc1NC(=O)c1cccc(NC(=O)Nc2cccc(C(=O)Nc3cc(C(=O)Nc4ccc(S(=O)(=O)O)c5cc(S(=O)(=O)O)cc(S(=O)(=O)O)c45)ccc3C)c2)c1	/	/	/	/	4.47µM*	/
COc1cc(/C=C2\SC(=Nc3ccc(Cl)c(C(=O)O)c3)NC2=O)c(Br)c(Br)c1O	154.9%	22.5%	?	?	8.91µM*	22.5%
O=C(/C=C/c1ccc([N+](=O)[O-])cc1)Nc1cccc(C(=O)Nc2ccccc2C(=O)O)c1	8.1%	-3.3%	28.2µM*	20.9%	/	-3.4%
Cc1cc2oc(=O)cc(-c3cc4ccccc4o3)c2cc1O	10.8%	4.9%	-17.1%	-2.5%	/	-12.6%
O=C(O)c1ccc(Cl)c(S(=O)(=O)N(Cc2ccccc2)c2ccccc2)c1	4.1%	7.8%	6.0%	-17.5%	0.0%	4.3%
CC(=O)NC(c1ccccc1)c1c(O)ccc2ccccc12 (configuration not stated)	-10.2%	1.2%	-4.0%	39.8µM*	-5.6%	3.9%
CSCC[C@H](NS(=O)(=O)c1ccc(C(C)=O)cc1)c1nnc2ccccn12	-2.2%	8.6%	-3.5%	15.4%	39.8µM*	16.8%
CCN1C(=O)N(S(=O)(=O)C(F)(F)F)[C@@H](c2ccccc2)C(C(=O)OC)=C1C	0.6%	3.4%	-8.8%	31.6µM*	5.6%[12.3 µM]	-19.9%
N#CN1CCC(NC(=O)c2cccc(C(F)(F)F)c2)CC1	/	/	/	/	0.2%	/
CCN(CC)c1cc(Cl)c2nonc2c1N	30.5%	10.2%	8.6%	-20.4%	2.7%	-5.2%
Cc1ccc(S(=O)(=O)Nc2cc(Br)cc3cccnc23)cc1	/	/	/	/	-2.4%	/
O=C1CCc2cc(S(=O)(=O)Nc3cccnc3)ccc2N1	/	/	/	/	2.1%	/
CO/N=C(/C(=O)NC1C(=O)N2C(C(=O)O)=C(CSc3nc(=O)c(O)nn3C)CSC12)c1csc(N)n1 (configuration not stated)	/	/	/	/	7.08µM*	/
N#CN1CCC(NC(=O)c2cccc(F)c2)CC1	/	/	/	/	-1.0%	/
CCC(Oc1ccccc1)C(=O)Nc1ccccc1N1CCCCC1 (configuration not stated)	-0.3%	7.0%	3.4%	12.6µM*	1.4%	-2.5%
COc1ccc(C2Nc3ccccc3C(=O)N2Cc2ccc(C(C)(C)C)cc2)cc1COc1ccc(NC(C)=O)cc1 (configuration not stated)	/	/	/	/	1.0%	/
CSCC[C@H](NC(=O)[C@H](CC(C)C)NC(=O)[C@H](Cc1c[nH]c2ccccc12)NC(=O)[C@H](CCC(N)=O)NC(=O)[C@@H](NC(=O)[C@H](Cc1ccccc1)NC(=O)[C@H](CC(=O)O)NC(=O)[C@H](CCC(N)=O)NC(=O)[C@H](C)NC(=O)[C@H](CCCNC(=N)N)NC(=O)[C@H](CCCNC(=N)N)NC(=O)[C@H](CO)NC(=O)[C@H](CC(=O)O)NC(=O)[C@H](CC(C)C)NC(=O)[C@H](Cc1ccc(O)cc1)NC(=O)[C@H](CCCCN)NC(=O)[C@H](CO)NC(=O)[C@H](Cc1ccc(O)cc1)NC(=O)[C@H](CC(=O)O)NC(=O)[C@H](CO)NC(=O)[C@@H](NC(=O)[C@H](Cc1ccccc1)NC(=O)[C@@H](NC(=O)CNC(=O)[C@H](CCC(N)=O)NC(=O)[C@H](CO)NC(=O)[C@@H](N)Cc1cnc[nH]1)[C@@H](C)O)[C@@H](C)O)C(C)C)C(=O)N[C@@H](CC(N)=O)C(=O)N[C@H](C(=O)O)[C@@H](C)O	/	/	/	/	11.5%	/
CCCC(=O)OCCNc1cc(SCc2ccco2)c2nonc2c1[N+](=O)[O-]	7.3%	-10.4%	39.8µM*	-7.2%	1.4%	0.7%
O=C1NC(=Nc2ccccc2)S/C1=C\C=C\c1ccco1	9.0%	0.3%	?	4.3%	2.7%	-1.5%
SMILES	ERG Ets-DNA blk	EPAC2 ag	EPAC1 antag	EPAC2 antag	TDP1 block	EPAC1 agonist
O=C(COc1ccc2ccccc2c1)Nc1cccc(C(=O)Nc2ccccc2C(=O)O)c1	1.0%	-9.7%	44.7µM*	-12.5%	5.8%	-9.5%
O=S(=O)(c1ccc2c(c1)OCCO2)N1CCN(S(=O)(=O)c2cc(F)c(F)cc2F)CC1	/	/	/	/	-0.1%	/
O=C(O)c1cc2cc(F)ccc2[nH]1	-16.0%	-0.3%	-13.7%	4.7%	89.1µM*!	-11.3%
Cc1cc2nc(-c3ccc(SCc4ccc(C(=O)O)cc4)nc3)[nH]c2cc1C	-1.3%	-2.0%	-18.2%	-15.2%	22.4µM*	-2.3%
CC(C)c1cccc(-c2ccc3c(c2)S(=O)(=O)c2cccc(C(=O)NCc4ccco4)c2C3=O)c1	6.0%	-7.8%	-15.8%	1.0%	44.7µM*	-23.5%
O=c1cc(-c2ccccc2Cl)oc2c(NS(=O)(=O)c3cc(Cl)cc(Cl)c3O)ccc(O)c12	-0.3%	0.4%	35.5µM*	28.2µM*	19.4%	1.3%
CCC1CCCCN1CCCNC(=O)CCC(=O)N1CC(C)Oc2ccccc21 (configuration not stated)	-4.5%	9.6%	25.1µM*	17.9%	/	-16.3%
O=S1(=O)N=C(Oc2ccccc2Br)c2ccccc21	/	/	/	/	3.3%	/

Bioassay records deposited in PubChem BioAssay by National Center for Advancing Translational Sciences (NCATS).
